Experimental data taken from PubChem BioAssay (EPA / NIEHS).
Activity calls are given as the source filed them. Rule for the calls: active = hit-call score of the fitted dose curve at least 0.9, where 1 is the maximum; inactive = score below 0.9.

Key:
[1] = biological target: Bile acid receptor (Homo sapiens) (UniProt Q96RI1); assay: ATG_IR1_CIS: Attagene CIS-FACTORIAL HepG2 Assay for human Nuclear Receptor Subfamily 1 Group H Member 4 (NR1H4), IR1 submotif (AID 2282946); conditions: IR1 reporter transcription, actives raise or lower the signal
Chain of Bile acid receptor (Homo sapiens) (Q96RI1 whole entry, looked up): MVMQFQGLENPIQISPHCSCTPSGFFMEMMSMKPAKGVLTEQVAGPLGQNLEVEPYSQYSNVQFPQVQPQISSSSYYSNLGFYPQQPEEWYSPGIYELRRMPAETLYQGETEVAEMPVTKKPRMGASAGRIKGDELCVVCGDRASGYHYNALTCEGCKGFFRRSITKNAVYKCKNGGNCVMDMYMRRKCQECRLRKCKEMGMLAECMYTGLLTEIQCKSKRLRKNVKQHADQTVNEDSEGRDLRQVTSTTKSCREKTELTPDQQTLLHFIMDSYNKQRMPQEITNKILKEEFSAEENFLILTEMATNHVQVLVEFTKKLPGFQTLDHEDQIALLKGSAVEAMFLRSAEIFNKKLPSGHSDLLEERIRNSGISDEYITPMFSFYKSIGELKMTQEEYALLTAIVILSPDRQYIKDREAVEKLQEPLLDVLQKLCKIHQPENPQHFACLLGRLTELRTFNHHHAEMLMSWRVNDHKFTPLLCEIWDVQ
Summary of the method: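 Fluorescence of capillary-separated, HpaI-digested RT-PCR reporter products gave IR1-element mRNA induction in HepG2 cells 24 h after dosing. Endogenous transcription factors drove the cis-regulated reporters; activity was fitted bidirectionally against DMSO.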

[2] = ATG_GRE_CIS: Attagene CIS-FACTORIAL HepG2 Assay for human Glucocorticoid Response Elements (GRE) (AID 2282947); conditions: HepG2 GRE cis-reporter, Attagene multiplex mRNA; actives raise or lower the signal
Summary of the method: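 Fluorescence intensity of reporter-specific cDNA fragments, separated by capillary electrophoresis, provides the signal. Constructs carry cis-regulating promoters in transiently transfected HepG2 liver cells; 24 h incubation; fitting is bidirectional against DMSO.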

[3] = ATG_ISRE_CIS: Attagene CIS-FACTORIAL HepG2 Assay for human Interferon Regulatory Factor 1 (IRF1) binding to an Interferon-Stimulated Response Element (ISRE) (AID 2282948); conditions: HepG2 ISRE cis-reporter (Attagene), mRNA transcription readout; actives raise or lower the signal
Summary of the method: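 Endogenous transcription factor activity read as reporter transcript abundance via RT-PCR and capillary electrophoresis. HepG2 cells transiently transfected, 24 h chemical exposure. Gain or loss fitted against DMSO baseline.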

[4] = ATG_M_32_CIS: Attagene CIS-FACTORIAL HepG2 Assay for M32 Transcription Factor (Internal Marker) (AID 2282949); conditions: HepG2 Attagene cis-factorial M32 reporter, mRNA; actives raise or lower the signal;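 note: background control marker of the multiplexed CIS panel rather than a real target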
Summary of the method: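 HepG2 transfectants (cis-regulated reporter transcription units) dosed 24 h. Reporter mRNA by RT-PCR plus CE, analysed as gain or loss relative to DMSO.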

[5] = ATG_M_06_CIS: Attagene CIS-FACTORIAL HepG2 Assay for M06 Transcription Factor (Internal Marker) (AID 2282950); conditions: HepG2 Attagene CIS-FACTORIAL M06 internal marker reporter; actives raise or lower the signal
Summary of the method: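 HepG2 liver cells, 24 h exposure. Reporter transcripts from transfected cis-element constructs quantified by RT-PCR/capillary electrophoresis fluorescence. Bidirectional curve fit against DMSO.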

[6] = biological target: Hypoxia-inducible factor 1-alpha (Homo sapiens) (UniProt Q16665); assay: ATG_HIF1a_CIS: Attagene CIS-FACTORIAL HepG2 Assay for human Hypoxia Inducible Factor 1 (HIF1A) (AID 2282951); conditions: HepG2 Attagene cis-factorial HIF1a reporter transcription; actives raise or lower the signal
Chain of Hypoxia-inducible factor 1-alpha (Homo sapiens) (Q16665 whole entry, looked up): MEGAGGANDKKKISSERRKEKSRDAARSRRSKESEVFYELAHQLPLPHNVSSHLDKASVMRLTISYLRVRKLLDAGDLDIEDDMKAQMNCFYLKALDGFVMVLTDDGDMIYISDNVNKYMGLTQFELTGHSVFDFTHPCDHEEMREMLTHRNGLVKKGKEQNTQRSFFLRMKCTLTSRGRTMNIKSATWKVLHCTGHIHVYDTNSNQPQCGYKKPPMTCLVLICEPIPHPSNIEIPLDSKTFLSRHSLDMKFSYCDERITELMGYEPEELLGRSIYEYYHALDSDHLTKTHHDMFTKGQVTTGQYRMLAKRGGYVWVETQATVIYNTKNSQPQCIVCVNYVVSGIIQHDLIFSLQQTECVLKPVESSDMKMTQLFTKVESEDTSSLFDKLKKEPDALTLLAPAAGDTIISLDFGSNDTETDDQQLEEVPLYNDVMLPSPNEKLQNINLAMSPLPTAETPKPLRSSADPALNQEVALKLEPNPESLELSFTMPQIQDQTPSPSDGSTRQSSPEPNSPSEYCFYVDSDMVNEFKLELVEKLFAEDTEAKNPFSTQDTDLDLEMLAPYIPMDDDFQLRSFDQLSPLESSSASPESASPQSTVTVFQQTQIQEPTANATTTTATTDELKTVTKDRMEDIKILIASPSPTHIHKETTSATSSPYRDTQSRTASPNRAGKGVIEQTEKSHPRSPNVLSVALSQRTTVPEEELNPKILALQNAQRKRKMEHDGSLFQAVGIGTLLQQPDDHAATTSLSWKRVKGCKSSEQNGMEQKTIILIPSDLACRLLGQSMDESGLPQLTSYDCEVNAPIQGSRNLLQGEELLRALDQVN
Summary of the method: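 After 24 h chemical exposure of reporter-transfected HepG2 cells, reporter cDNA was PCR-amplified, labelled by 6-FAM primer extension (2 min 95 C, 20 s 68 C, 10 min 72 C), HpaI-cut (2 h, 37 C) and analysed by CE.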

[7] = biological target: Hepatocyte nuclear factor 6 (Homo sapiens) (UniProt Q9UBC0); assay: ATG_HNF6_CIS: Attagene CIS-FACTORIAL HepG2 Assay for human Hepatocyte Nuclear Factor 6 (HNF6) (AID 2282952); conditions: HepG2 Attagene cis-factorial HNF6 reporter transcription; actives raise or lower the signal
Chain of Hepatocyte nuclear factor 6 (Homo sapiens) (Q9UBC0 whole entry, looked up, the tested form may be a part): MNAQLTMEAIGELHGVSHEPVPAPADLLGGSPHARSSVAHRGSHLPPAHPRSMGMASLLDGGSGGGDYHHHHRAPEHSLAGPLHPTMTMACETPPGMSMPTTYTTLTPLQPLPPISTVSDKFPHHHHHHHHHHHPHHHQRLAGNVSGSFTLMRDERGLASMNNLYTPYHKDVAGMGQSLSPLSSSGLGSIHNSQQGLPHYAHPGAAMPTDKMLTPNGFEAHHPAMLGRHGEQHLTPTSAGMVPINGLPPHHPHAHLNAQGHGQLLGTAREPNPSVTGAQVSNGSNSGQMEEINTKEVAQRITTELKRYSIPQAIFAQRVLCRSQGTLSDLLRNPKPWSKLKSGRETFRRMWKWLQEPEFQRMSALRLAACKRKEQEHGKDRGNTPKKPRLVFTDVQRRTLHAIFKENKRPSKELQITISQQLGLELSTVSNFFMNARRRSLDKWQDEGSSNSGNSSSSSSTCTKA
Summary of the method: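 First, HepG2 cells were transfected with the multiplexed cis reporter library and dosed with chemical for 24 h. Next, RNA was reverse-transcribed, PCR-amplified and fluorescently labelled. Finally, HpaI-digested fragments were read by capillary electrophoresis.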

[8] = biological target: Heat shock factor protein 1 (Homo sapiens) (UniProt Q00613); assay: ATG_HSE_CIS: Attagene CIS-FACTORIAL HepG2 Assay for human Heat Shock Transcription Factor 1 (HSE) (AID 2282953); conditions: HepG2 HSE cis-reporter, Attagene RNA transcription; actives raise or lower the signal
Chain of Heat shock factor protein 1 (Homo sapiens) (Q00613 whole entry, looked up, the tested form may be a part): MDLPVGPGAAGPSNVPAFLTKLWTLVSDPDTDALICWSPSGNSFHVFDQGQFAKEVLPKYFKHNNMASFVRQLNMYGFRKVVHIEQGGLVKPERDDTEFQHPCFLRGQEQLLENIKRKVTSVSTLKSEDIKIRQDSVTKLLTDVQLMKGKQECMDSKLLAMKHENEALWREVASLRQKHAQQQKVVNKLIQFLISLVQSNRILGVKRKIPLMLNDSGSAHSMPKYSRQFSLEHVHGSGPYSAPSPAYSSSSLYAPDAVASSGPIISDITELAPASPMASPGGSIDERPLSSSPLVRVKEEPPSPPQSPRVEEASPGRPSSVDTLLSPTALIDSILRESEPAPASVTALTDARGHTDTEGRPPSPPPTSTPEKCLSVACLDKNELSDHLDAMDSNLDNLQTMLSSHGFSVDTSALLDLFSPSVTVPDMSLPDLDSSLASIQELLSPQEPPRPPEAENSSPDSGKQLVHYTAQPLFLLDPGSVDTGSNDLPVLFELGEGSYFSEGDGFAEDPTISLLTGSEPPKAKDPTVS
Summary of the method: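 Endogenous transcription factor activity captured via cis-promoter reporter units transfected into HepG2; treatment lasted 24 h. Fluorescence intensity of reporter fragments analysed with bidirectional curve fitting, DMSO baseline.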

[9] = ATG_MRE_CIS: Attagene CIS-FACTORIAL HepG2 Assay for human Metal Responsive Element (MRE) (AID 2282954); conditions: HepG2 MRE cis-reporter transcription, Attagene multiplex; actives raise or lower the signal
Summary of the method: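 Measured here is mRNA induction from an MRE cis-element reporter in HepG2 after 24 h, quantified by fluorescence of labelled RT-PCR products on capillary electrophoresis; gain- and loss-of-signal fits use DMSO as baseline.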

[10] = ATG_PBREM_CIS: Attagene CIS-FACTORIAL HepG2 Assay for human Phenobarbital-responsive Enhancer Module (PBREM) (AID 2282955); conditions: HepG2 PBREM cis-reporter, Attagene multiplexed transcription; actives raise or lower the signal
Summary of the method: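 Measures endogenous factor action on a phenobarbital-responsive enhancer module. HepG2 transiently carrying cis reporters, 24 h treatment, mRNA read-out by RT-PCR plus capillary electrophoresis.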

SMILES | outcome [1] | outcome [2] | outcome [3] | outcome [4] | outcome [5] | outcome [6] | outcome [7] | outcome [8] | outcome [9] | outcome [10] | AC50 [8] | AC50 [10] | AC50 [3] | AC50 [6] | AC50 [9] | AC50 [1] | AC50 [4]
CC(C=O)Cc1ccc(C(C)(C)C)cc1 (stereo not given) | inactive | inactive | inactive | inactive | inactive | inactive | inactive | inactive | inactive | inactive |  |  |  |  |  |  | 
CCCCCCCCCC(C)C=O (stereo not given) | inactive | inactive | inactive | inactive | inactive | inactive | inactive | inactive | inactive | inactive |  |  |  |  |  |  | 
CC(C)=CCCC(C)CCOC=O (stereo not given) | inactive | inactive | inactive | inactive | inactive | inactive | inactive | inactive | inactive | inactive |  |  |  |  |  |  | 
Nc1ccc2cc(S(=O)(=O)O)cc(O)c2c1N=Nc1ccccc1C(F)(F)F | inactive | inactive | inactive | inactive | inactive | inactive | inactive | inactive |  | inactive |  |  |  |  |  |  | 
CCC(C)S (stereo not given) | inactive | inactive | inactive | inactive | inactive | inactive | inactive | inactive | inactive | inactive |  |  |  |  |  |  | 
COc1cc(CCC(C)=O)ccc1O | inactive | inactive | inactive | inactive | inactive | inactive | inactive | inactive | inactive | inactive |  |  |  |  |  |  | 
CC1(C)C(=O)N(Cl)C(=O)N1Br | inactive | inactive | inactive | inactive | inactive | inactive | inactive | inactive |  | inactive |  |  |  |  |  |  | 
c1ccc2cc(Nc3ccc(Nc4ccc5ccccc5c4)cc3)ccc2c1 | inactive | inactive | inactive | inactive | inactive | inactive | inactive | inactive | inactive | inactive |  |  |  |  |  |  | 
CC(C)C[C@H](NC(=O)OCC1c2ccccc2-c2ccccc21)C(=O)O | inactive | inactive | inactive | inactive | inactive | inactive | inactive | inactive | inactive | inactive |  |  |  |  |  |  | 
CCc1ncc(C)[nH]1 | inactive | inactive | inactive | inactive | inactive | inactive | inactive | inactive | inactive | inactive |  |  |  |  |  |  | 
c1ccc(Oc2ccccc2)cc1 | inactive | inactive | inactive | inactive | inactive | inactive | inactive | inactive |  | inactive |  |  |  |  |  |  | 
C1CCOC1 | inactive | inactive | inactive | inactive | inactive | inactive | inactive | inactive | inactive | inactive |  |  |  |  |  |  | 
CCN(CCC#N)c1ccc(N=Nc2ccc([N+](=O)[O-])cc2)cc1 | inactive | inactive | inactive | inactive | inactive | inactive | inactive | inactive | inactive | inactive |  |  |  |  |  |  | 
CC(=O)O[C@@H]1C[C@@H]2CC[C@@]1(C)C2(C)C | inactive | inactive | inactive | inactive | inactive | inactive | inactive | inactive | inactive | inactive |  |  |  |  |  |  | 
CCCCOCC | inactive | inactive | inactive | inactive | inactive | inactive | inactive | inactive | inactive | inactive |  |  |  |  |  |  | 
CCCCCCCCCCCCN1CCCCCC1=O | inactive | inactive | inactive | inactive | inactive | inactive | inactive |  | inactive |  | 15.8 µM (active) | 9.68 µM (active) |  |  |  |  | 
NC1CCCCC1N (stereo not given) | inactive | inactive | inactive | inactive | inactive | inactive | inactive | inactive | inactive | inactive |  |  |  |  |  |  | 
CCCC[O][Al]([O]CCCC)[O]CCCC | inactive | inactive | inactive | inactive | inactive | inactive | inactive | inactive |  | inactive |  |  |  |  |  |  | 
O=[N+]([O-])c1ccc(O)cc1C(F)(F)F | inactive | inactive |  | inactive | inactive | inactive | inactive | inactive |  | inactive |  |  | 48 µM (active) |  |  |  | 
COC(=O)c1ccc([N+](=O)[O-])cc1 | inactive | inactive | inactive | inactive | inactive | inactive | inactive | inactive | inactive | inactive |  |  |  |  |  |  | 
Oc1c(Cl)cc(Cl)c(Cl)c1Cc1c(O)c(Cl)cc(Cl)c1Cl | inactive | inactive |  | inactive | inactive |  | inactive |  |  |  | 17.1 µM (active) | 1.12 µM (active) | 6 µM (active) | 8.52 µM (active) | 9.9 µM (active) |  | 
CCC(C)c1cc([N+](=O)[O-])cc([N+](=O)[O-])c1OC(=O)OC(C)C (stereo not given) |  | inactive |  |  | inactive | inactive | inactive |  |  | inactive | 26.6 µM (active) |  | 24.3 µM (active) |  | 34.8 µM (active) | 27.4 µM (active) | 49.2 µM (active)
O=C(O)c1ccc(O)cc1 | inactive | inactive | inactive | inactive | inactive | inactive | inactive | inactive | inactive | inactive |  |  |  |  |  |  | 
CCOC(=O)[C@@H](C)Oc1ccc(Oc2nc3ccc(Cl)cc3o2)cc1 | inactive | inactive | inactive | inactive | inactive | inactive | inactive | inactive | inactive | inactive |  |  |  |  |  |  | 
Cc1ccc(S(=O)(=O)Oc2ccc(N=Nc3ccc(-c4ccc(N=Nc5c(O)ccc6cc(S(=O)(=O)O)cc(S(=O)(=O)O)c56)c(C)c4)cc3C)cc2)cc1 | inactive | inactive | inactive | inactive | inactive | inactive | inactive | inactive | inactive | inactive |  |  |  |  |  |  | 
